The results in this text go back to PubChem BioAssay (NCI).

The structures appear in SMILES notation. This is part of a sample that, as a whole, favours compounds with a hit. Of some 83,000 tested, about 20% had one in any assay.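 The endpoint reported here, percent growth, reads 100 for growth as untreated, 0 for no net growth and -100 for all cells dead.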 Calls of active or inactive are those of the source. How the source made its calls: active means growth percent below 10; inactive means the rest.

This assay has as its system NCI-H23 lung. Put plainly: NCI-60 one-dose screen, 48 h (100 = growth as untreated, 0 = no growth, -100 = all killed). The following applies: 10 µM unless noted.
In the case of `CCCSc1nc(Nc2ccc(S(N)(=O)=O)cc2)c(C#N)c(-c2ccc(Cl)cc2)n1`, the growth was 31.4% (inactive).
Then `CCCCSc1nc(Nc2ccc(S(N)(=O)=O)cc2)c(C#N)c(-c2ccc(Cl)cc2)n1`, with 26.1% (inactive); and `Cn1cc(-c2cc3nc(-c4cn(C)c5ncccc45)cc(N)n3n2)c2ccccc21`, with 55.6% (inactive); and `Cc1ccc(C2=NN(c3nc(-c4cc5ccccc5oc4=O)cs3)C(c3ccc(C)cc3)C2)cc1` (configuration not stated), with 95.6% (inactive).
With `Cc1ccc2c(c1)nc(-c1ccccc1)n2CC(=O)N=Nc1c(O)[nH]c2ccc(Br)cc12`, the growth is -80.1% (active).
Then `O=C(Cn1nc(-c2ccccc2)ccc1=O)N/N=C/c1ccc(N2CCOCC2)cc1`, with 100% (inactive); and `O=C(NN1C(=O)/C(=C/C=C/c2ccc([N+](=O)[O-])o2)SC1=S)c1ccc(Cl)cc1`, with -86.7% (active); and `CCCCSc1nc(Nc2ccc(S(N)(=O)=O)cc2)c(C#N)c(-c2cc(OC)c(OC)c(OC)c2)n1`, with 82.9% (inactive).
Then `COc1cc2c3c(n(CCCN4CCC[C@@H]4CO)c(=O)c2cc1OC)-c1cc2c(cc1C3=O)OCO2`, with -85.7% (active).
Regarding `Cn1cc(-c2cc(N)n3nc(-c4cn(C)c5ncc(Br)cc45)cc3n2)c2cc(Br)cnc21`, the growth is -31.1% (active).
As to `Cn1cc(-c2cc(N)n3nc(-c4c[nH]c5ccccc45)cc3n2)c2cccnc21`, the growth is 47.6% (inactive).
Consider `CN(C)c1nc(NCCNS(=O)(=O)c2ccc(C3=Nc4c(N)nc(N)nc4NC(c4ccccc4)C3)cc2)nc(Nc2ccc(F)cc2)n1` (configuration not stated), for which the growth is 58.6% (inactive).
For `COc1ccc(-c2ccc(SCC(=O)NCCc3ccc(S(N)(=O)=O)cc3)nn2)cc1`, the growth was 64.2% (inactive).
As to `O=C(CCN1C(=O)/C(=C/c2ccc(F)cc2)SC1=S)N1CCOCC1`, the growth was 67.9% (inactive).
Take `Cc1cc2nc3c4ccccc4n(CC4=NCCN4)c3nc2cc1C`: the growth is -56% (active).
Then `Cc1ccc(C(=O)NN2C(=O)/C(=C/C=C/c3ccc([N+](=O)[O-])o3)SC2=S)cc1`, with -84% (active); and `Cc1cc2nc3c([nH]c2cc1C)c1ccc(=O)cc1n3CCN(C)C`, with 38.8% (inactive); and `N/C(=N\c1nc2ccccc2s1)NC(=O)Nc1c(Cl)cccc1Cl`, with 31.9% (inactive).
Then `Brc1ccc(-c2n(Cc3ccc4ccccc4c3)c(-c3ccccc3)c(-c3ccccc3)[n+]2Cc2ccc3ccccc3c2)cc1`, with -89.3% (active).
Then `C=C1CC[C@@H]2[C@]3(C)COC(c4cn[nH]c4-c4ccc(Br)cc4)O[C@@H]3CC[C@@]2(C)[C@@H]1C/C=C1/C(=O)OCC1O` (some centres not stated), with -86.1% (active); and `COc1ccc(-c2nc3cc(C)ccc3n2CC(=O)N=Nc2c(O)[nH]c3ccc(Br)cc23)cc1`, with -45.5% (active); and `CC12CC[C@@H]3[C@]4(C)COC(c5cn[nH]c5-c5cccc(Br)c5)O[C@@H]4CC[C@@]3(C)[C@@H]1CC(C1=CCOC1=O)O2` (some centres not stated), with 38% (inactive).
For `COc1c(F)ccc(C(=O)Nc2ccc3nc(NC(=O)C4CCCN(S(=O)(=O)c5ccc(C#N)cc5)C4)sc3c2)c1F` (configuration not stated), the growth is 88.9% (inactive).
Then `COc1ccc2c(c1)c(-c1cc3nc(-c4cn(C)c5ncccc45)cc(N)n3n1)cn2C`, with 0.244% (active).
Then `CC(=O)c1cc(C(=O)c2ccccc2)n2c1ccc1ccccc12`, with 105% (inactive).
With `COc1ccc2[nH]c(=O)c(CSc3nccc(-c4ccc(OC)c(OC)c4)n3)cc2c1`, the growth is 35.4% (inactive).
Then `COc1ccc(NC(=O)Cn2c3c(sc2=O)[C@H]2[C@@H](O)[C@@H](O)[C@H](O)[C@@H]2CS3)cc1`, with 104% (inactive); and `C=C1CCC2C3(C)COC(c4cccs4)OC3CCC2(C)C1CC(Sc1ccccc1)C1=CCOC1=O` (configuration not stated), with 79.1% (inactive).
Then `CC1CN(c2oc(-c3ccc([N+](=O)[O-])cc3)nc2C#N)CC(C)O1` (configuration not stated), with 97.9% (inactive).
Then `Cc1occc1C(=O)NN1C(=O)/C(=C/C=C/c2ccc([N+](=O)[O-])o2)SC1=S`, with -84.1% (active); and `N=C1N=C(SCc2nc3ccccc3[nH]2)NC(=O)/C1=C/c1ccc(Cl)cc1`, with 98.8% (inactive); and `O=C(NN1C(=O)/C(=C/C=C/c2ccc([N+](=O)[O-])o2)SC1=S)c1ccccc1O`, with -86.1% (active).
Regarding `COc1ccc(-c2nc3cc(C)ccc3n2CC(=O)N=Nc2c(O)[nH]c3ccc(Cl)cc23)cc1`, the growth was -62.9% (active).
Take `COC1=C[C@]23CCC(=O)N2CCc2cc4c(cc2[C@@H]3[C@@H]1OC(=O)[C@H](C)O)OCO4`: the growth is 9.59% (active).
Then `Cc1sc2c(c1C)C(c1ccc(Cl)cc1)=N[C@@H](CC(=O)NCCCCCNC(=O)COc1ccc(C3CCC(=O)NC3=O)cc1)c1nnc(C)n1-2` (some centres not stated), with 47.3% (inactive); and `N/C(=N\c1nc2ccccc2s1)NC(=O)Nc1ccc(Cl)cc1Cl`, with -83.4% (active); and `CC1=C(C#N)C2=NNCC(c3ccccc3)=NN2C(c2ccccc2)=C1`, with 105% (inactive).
